The values below come from PubChem BioAssay.

“And” between values parts separate entries of the source, which are not always exact repeats. Equal entries are not always repeated. Inconclusive results are not listed. For some of these results: Potency and affinity values are given separately. The source made the active and inactive calls. Unless noted, how the calls were made is not given here.

The nature of experiment [1]: antimalarial activity against Dd2 strain (AID 2302;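 active means growth inhibition above 50% at the single 2 µM test dose, taken to imply half-maximal potency below 2 µM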;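 further: 0% = DMSO untreated growth and 100% = chloroquine plus artemisinin killed control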). The settings on record: P. falciparum Dd2 in RBCs, LDH growth readout, 72 h; at 2 µM; stronger effect = higher value.
The nature of experiment [2]: human hepatoma cell viability loss – ATP luminescence, cytotoxicity control for P. falciparum antimalarial project, primary screen (AID 2303;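 active means inhibition above 50%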;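 further: 0% = DMSO wells and 100% = digitonin-killed cells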). The settings on record: HepG2 viability, 24-48 h, at 10 µM, stronger effect = higher value.
Experiment [3] deals with L-lactate dehydrogenase (Plasmodium falciparum (isolate CDC / Honduras)) (UniProt Q27743). Put plainly: PfLDH activity inhibition – cell lysate, 3D7 strain, counter-screen for P. falciparum growth inhibition project (AID 2304).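 Further: 0% = vehicle and 100% = reference inhibitor.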 The note with it: P. falciparum 3D7 crude extract, LDH APAD/NBT absorbance; at 2 µM; stronger effect = higher value. (In general: The purpose of a counterscreen is to sort out artefacts and off-target activity.)
L-lactate dehydrogenase (Plasmodium falciparum (isolate CDC / Honduras)), sequence (Q27743 whole entry, looked up): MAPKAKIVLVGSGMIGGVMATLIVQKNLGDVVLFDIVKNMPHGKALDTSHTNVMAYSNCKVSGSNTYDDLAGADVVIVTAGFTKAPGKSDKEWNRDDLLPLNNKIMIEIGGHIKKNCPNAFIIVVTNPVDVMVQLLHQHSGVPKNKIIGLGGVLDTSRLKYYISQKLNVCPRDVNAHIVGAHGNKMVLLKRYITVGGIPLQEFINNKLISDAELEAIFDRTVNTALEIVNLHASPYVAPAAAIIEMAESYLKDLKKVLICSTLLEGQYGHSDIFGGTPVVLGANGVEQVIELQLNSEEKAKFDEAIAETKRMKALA

Experiment [4] can be described thus: inhibition of 3D7 malaria parasite growth – strain 3D7 (AID 2306).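 Further: 0% = DMSO wells and 100% = chloroquine plus artemisinin control wells.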 The note with it: P. falciparum 3D7 erythrocytic growth, LDH absorbance, 72 h; at 2 µM; stronger effect = higher value.
In experiment [5] the target is Calcium-dependent protein kinase 1 (Plasmodium falciparum (isolate 3D7)) (UniProt P62344). The experiment can be described thus: PfCDPK1 kinase inhibitors, biochemical, TCAMS library (AID 1159585; cut-off not given, nearly all actives have IC50 up to about 0.98 µM;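 further: inhibitors leave more ATP so luminescence rises with inhibition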). The settings on record: recombinant PfCDPK1, Kinase-Glo ATP depletion luminescence.
Calcium-dependent protein kinase 1 (Plasmodium falciparum (isolate 3D7)), sequence (P62344 whole entry, looked up): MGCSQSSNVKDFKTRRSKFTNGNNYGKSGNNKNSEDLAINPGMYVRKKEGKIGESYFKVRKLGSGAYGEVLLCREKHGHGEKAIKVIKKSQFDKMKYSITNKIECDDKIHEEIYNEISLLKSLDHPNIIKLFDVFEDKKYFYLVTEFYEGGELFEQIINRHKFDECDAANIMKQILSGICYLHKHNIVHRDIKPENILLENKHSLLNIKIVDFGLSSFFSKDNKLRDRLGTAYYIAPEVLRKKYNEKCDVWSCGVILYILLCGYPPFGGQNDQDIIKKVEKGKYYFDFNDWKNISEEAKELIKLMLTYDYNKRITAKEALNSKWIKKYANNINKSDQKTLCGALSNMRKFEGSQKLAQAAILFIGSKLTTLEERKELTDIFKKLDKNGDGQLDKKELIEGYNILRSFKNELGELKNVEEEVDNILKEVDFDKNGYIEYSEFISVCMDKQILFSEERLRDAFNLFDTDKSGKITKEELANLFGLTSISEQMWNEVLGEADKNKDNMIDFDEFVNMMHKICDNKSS
Experiment [6] addresses Plasmodium falciparum protein kinase 6 (PK6, PF3D7_1337100) (UniProt Q8IDW1). Put plainly: PfPK6 kinase inhibitors, biochemical, TCAMS library (AID 1159586). The settings on record: recombinant PfPK6, Kinase-Glo ATP depletion luminescence. Background: Kinase-Glo reads ATP consumption through a luciferase reaction.
Experiment [7] deals with Protein kinase 7 (PK7), Plasmodium falciparum 3D7 (PF3D7_0213400) (UniProt Q7YTF7). Put plainly: inhibition of Plasmodium PK7 catalytic activity – biochemical, TCAMS antimalarial set, Kinase-Glo luminescence (AID 1159587). The settings on record: recombinant PfPK7, Kinase-Glo ATP depletion luminescence.
Protein kinase 7 (PK7), Plasmodium falciparum 3D7 (PF3D7_0213400), sequence (Q7YTF7 1-343): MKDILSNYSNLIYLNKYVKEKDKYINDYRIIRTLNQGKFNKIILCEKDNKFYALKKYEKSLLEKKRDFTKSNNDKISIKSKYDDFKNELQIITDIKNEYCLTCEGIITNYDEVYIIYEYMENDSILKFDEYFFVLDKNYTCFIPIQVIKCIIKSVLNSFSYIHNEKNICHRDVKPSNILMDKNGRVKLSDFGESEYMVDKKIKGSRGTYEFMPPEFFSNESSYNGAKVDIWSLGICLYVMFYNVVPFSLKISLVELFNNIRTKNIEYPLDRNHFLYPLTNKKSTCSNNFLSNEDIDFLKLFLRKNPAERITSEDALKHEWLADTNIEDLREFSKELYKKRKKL
The target of experiment [8] is Calcium-dependent protein kinase 4 (Plasmodium falciparum (isolate 3D7)) (UniProt Q8IBS5). The experiment can be described thus: PfCDPK4 kinase inhibitors, biochemical, TCAMS library (AID 1159588; cut-off not given, nearly all actives have IC50 up to about 0.91 µM). The settings on record: recombinant PfCDPK4, Kinase-Glo ATP depletion luminescence.
Calcium-dependent protein kinase 4 (Plasmodium falciparum (isolate 3D7)), sequence (Q8IBS5 whole entry, looked up): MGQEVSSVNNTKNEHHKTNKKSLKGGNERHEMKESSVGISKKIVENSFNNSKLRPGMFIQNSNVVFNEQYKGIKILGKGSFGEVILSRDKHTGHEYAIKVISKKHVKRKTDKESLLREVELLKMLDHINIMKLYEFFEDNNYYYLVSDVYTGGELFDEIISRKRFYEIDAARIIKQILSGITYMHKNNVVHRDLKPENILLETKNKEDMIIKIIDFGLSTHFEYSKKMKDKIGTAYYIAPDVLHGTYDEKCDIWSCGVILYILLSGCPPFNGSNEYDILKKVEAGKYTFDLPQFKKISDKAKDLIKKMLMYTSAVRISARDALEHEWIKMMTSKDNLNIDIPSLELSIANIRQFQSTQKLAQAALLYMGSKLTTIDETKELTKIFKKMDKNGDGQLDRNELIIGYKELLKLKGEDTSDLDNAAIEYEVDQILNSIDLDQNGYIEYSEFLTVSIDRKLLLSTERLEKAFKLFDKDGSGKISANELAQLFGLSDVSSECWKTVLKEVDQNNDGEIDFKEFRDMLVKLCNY
The subject of another experiment is F380Y. The experiment can be described thus: BK channel mutant inhibitors and activators – cell-based, U2OS BacMam, thallium flux, beta subunits, selectivity assay, profiling panel (AID 1259406;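 active means thallium flux through the channel raised or lowered by more than 3 SD from vehicle-only wells, actives on both sides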;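 further: initial slope of Thallos dye fluorescence rise after thallium is added; log ratio against the mean of 0.3% DMSO vehicle wells on the same plate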). The note with it: U2OS BacMam BK variants, at 30 µM.
A further experiment has as its system F380Y/beta1. The description is as above. The note with it: U2OS BacMam BK variants, at 30 µM.
A further experiment deals with F380Y/beta2Delta. The description is as above. The note with it: U2OS BacMam BK variants, at 30 µM.
Another experiment relates to F380Y/beta4. The experiment is described as above. The settings on record: U2OS BacMam BK variants, at 30 µM.
Experiment [9] concerns the target Calcium-activated potassium channel subunit alpha-1 (Homo sapiens) + Leucine-rich repeat-containing protein 26 (Homo sapiens) (UniProt Q12791+Q2I0M4). The experiment is described as above. The note with it: U2OS BacMam BK variants, F380Y/Slo1WT/gamma1, at 30 µM.
In a further experiment the test system is R275C. The description is as above. The settings on record: U2OS BacMam BK variants, at 30 µM.
A further experiment deals with R275C/beta1. Described as above. The settings on record: U2OS BacMam BK variants, at 30 µM.
A further experiment has as its system R275C/beta2Delta. The experiment is described as above. The note with it: U2OS BacMam BK variants, at 30 µM.
In the next experiment the test system is R275C/beta4. The experiment is described as above. The note with it: U2OS BacMam BK variants, at 30 µM.
In another experiment the test system is R275C/Slo1WT/beta2. Described as above. The note with it: U2OS BacMam BK variants, at 30 µM.
A short description of experiment [10]: P. berghei load reduction in hepatocytes – cell-based, HepG2, luciferase luminescence, HepG2 viability, primary screen (AID 624349; in the data active means parasite load remaining mostly below about 12%, no sharp cut-off; inactive means mostly above about 10%;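 further: 100% = mean of DMSO negative control wells on the same plate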). The note with it: P. berghei liver stage in HepG2, luciferase luminescence, concentration not given here; parasite load remaining: stronger effect = lower value; viability: measured here: HepG2 viability without parasites.
The subject of experiment [11] is Aerobactin synthetase IucA (Klebsiella pneumoniae). Put plainly: inhibition of K. pneumoniae IucA enzyme – biochemical, Tocris library, absorbance (AID 1345561).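 Further: 100% = enzyme without compound and 0% = no enzyme.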 The settings on record: purified IucA enzyme assay, absorbance (OD) read-out; stronger effect = lower value;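 tested at 8 µM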.
A short description of experiment [12]: viability loss in pontine glioma line – cell-based, SU-DIPG-XVII, MIPE5.0, CellTiter-Glo, qHTS, dose response (AID 1347060; cut-off not given, nearly all actives have AC50 up to about 26 µM;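 further: cells exposed to compound for 48 hours before viability readout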). The settings on record: CellTiter-Glo ATP luminescence. On the technique in general: Cellular ATP, detected with luciferase, serves as a proxy for viable cell number.
A short description of experiment [13]: viability loss in pontine glioma line – cell-based, SU-DIPG-XIII, MIPE4.0, CellTiter-Glo, qHTS, dose response (AID 1347061; cut-off not given, nearly all actives have AC50 up to about 37 µM;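 further: cells exposed to compound for 48 hours before readout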). The note with it: CellTiter-Glo ATP luminescence.
A short description of experiment [14]: viability loss in pontine glioma line – cell-based, JHH-DIPG-1, MIPE4.0, CellTiter-Glo, qHTS, dose response (AID 1347062; cut-off not given, nearly all actives have AC50 up to about 27 µM;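 further: cells exposed to compound for two days before readout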). The settings on record: JHH-DIPG-1 viability, CellTiter-Glo ATP luminescence.
Experiment [15] can be described thus: viability loss in pontine glioma line – cell-based, SU-DIPG-IV, MIPE4.0, CellTiter-Glo, qHTS, dose response (AID 1347063; cut-off not given, nearly all actives have AC50 up to about 30 µM;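 further: compound exposure lasted 48 hours before the viability readout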). The note with it: CellTiter-Glo ATP luminescence.
Experiment [16] can be described thus: viability loss in pontine glioma line – cell-based, SU-DIPG-XIII, MIPE5.0, CellTiter-Glo, qHTS, dose response (AID 1347064; cut-off not given, nearly all actives have AC50 up to about 23 µM;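 further: cells exposed to compound for 48 hours before the viability read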). The settings on record: CellTiter-Glo ATP luminescence.
Experiment [17] can be described thus: viability loss in pontine glioma line – cell-based, SU-DIPG-XXV, MIPE5.0, CellTiter-Glo, qHTS, dose response (AID 1347065; cut-off not given, nearly all actives have AC50 up to about 26 µM;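 further: cells exposed to compound for 48 hours before ATP readout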). The settings on record: CellTiter-Glo ATP luminescence.
Experiment [18] in a line: growth inhibition of DIPG cells – cell-based, MIPE4.0 library, CellTiter-Glo luminescence, qHTS (AID 1347066; cut-off not given, nearly all actives have AC50 up to about 30 µM;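 further: cells exposed to compound for 48 hours before readout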). The note with it: SU-DIPG-VI viability, CellTiter-Glo ATP luminescence.
Experiment [19] in a line: JHH-DIPG-1 glioma cell viability, MIPE5.0 library, CellTiter-Glo luminescence, qHTS (AID 1347067; cut-off not given, nearly all actives have AC50 up to about 26 µM;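 further: cells exposed to compound for 48 hours before readout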). The settings on record: JHH-DIPG-1 glioma viability, CellTiter-Glo ATP luminescence.
Experiment [20] in a line: growth inhibition of DIPG cells – cell-based, MIPE5.0 library, qHTS (AID 1347068; cut-off not given, nearly all actives have IC50 up to about 30 µM;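 further: cells exposed to compound for 48 hours before viability readout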). The settings on record: SU-DIPG-XXV viability.
Experiment [21] in a line: viability loss with induced miR-34 in A549 – imaging, A549 dox-inducible miR-34, nuclei and caspase counts, primary screen (AID 1347080;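 active means compounds whose cell count with miR-34 switched on is under 0.7 times the count with it off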). The note with it: A549 miR-34 inducible, Hoechst nuclei count, 48 h.
Experiment [22] in a line: MELAS cybrid and Rieske KO viability enhancers – cell-based, MELAS cybrids, Rieske KO mouse fibroblasts, CellTiter-Glo, primary screen (AID 1508586;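 active means mean z-score across replicates of 1.96 or higher in either the MELAS or the Rieske mutant cell line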;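 further: z relative to plate mean and SD of compound and empty wells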). The settings on record: low glucose.
Experiment [23] can be described thus: galactose survival enhancers in mitochondrial complex I cybrids – cell-based, galactose medium, ATP luminescence, primary screen (AID 1645843;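 active means z-score of at least 1.8 in each of two replicates, scored against plate mean and spread of sample wells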;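 further: positive z means more ATP and so rescue of galactose-driven cybrid death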). The settings on record: complex I mutant cybrid cells, 72 h, stronger effect = higher value.

Plasmodium falciparum protein kinase 6 (PK6, PF3D7_1337100), sequence (Q8IDW1 1-305): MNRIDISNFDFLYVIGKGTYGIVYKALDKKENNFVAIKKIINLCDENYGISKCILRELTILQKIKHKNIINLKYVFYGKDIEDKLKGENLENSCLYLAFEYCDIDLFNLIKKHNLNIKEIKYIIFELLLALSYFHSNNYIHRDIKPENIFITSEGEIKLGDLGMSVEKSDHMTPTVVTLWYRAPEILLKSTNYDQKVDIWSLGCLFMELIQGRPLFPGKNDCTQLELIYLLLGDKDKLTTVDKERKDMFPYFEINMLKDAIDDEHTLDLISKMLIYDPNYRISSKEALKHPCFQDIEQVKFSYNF
Calcium-activated potassium channel subunit alpha-1 (Homo sapiens) + Leucine-rich repeat-containing protein 26 (Homo sapiens), sequence (Q2I0M4 whole entry, looked up, one chain of several): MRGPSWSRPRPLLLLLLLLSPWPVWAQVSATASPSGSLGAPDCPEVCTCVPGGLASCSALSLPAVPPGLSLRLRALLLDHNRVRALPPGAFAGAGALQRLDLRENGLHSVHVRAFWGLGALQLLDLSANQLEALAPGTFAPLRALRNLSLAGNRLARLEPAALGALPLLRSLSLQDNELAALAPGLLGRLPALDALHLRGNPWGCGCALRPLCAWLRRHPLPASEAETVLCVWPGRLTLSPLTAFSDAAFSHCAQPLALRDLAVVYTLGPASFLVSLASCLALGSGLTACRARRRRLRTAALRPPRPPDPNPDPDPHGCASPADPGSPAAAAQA

As to `O=C(Nc1ccc(Oc2ccc(OC(F)(F)F)cc2)cc1)c1ccco1`, the growth inhibition in [1] is 71% (active); in experiment [4], 90% (active). In addition, the inhibition (usually the relative decrease from the control value, in per cent) in [2] was 5% (inactive); in experiment [3] it was -1% (inactive). For the same compound, the outcome in experiment [5], in experiment [6], in experiment [7] and in [8] was inactive. The log fold change Tl+ flux in the experiment on F380Y is -0.43 (active); with F380Y/beta1 it was -0.196 (active); with F380Y/beta2Delta, -0.597 (active); in the experiment with F380Y/beta4, -0.36 (active); in experiment [9] it was -0.305 (active); in the experiment on R275C, -0.00331 (inactive). Besides, the log fold change Tl+ flux in the experiment on R275C/beta1 is -0.0279 (inactive); in the experiment on R275C/beta2Delta, 0.0205 (inactive); in the experiment with R275C/beta4, -0.00484 (inactive); in the experiment on R275C/Slo1WT/beta2, 0.0301 (inactive).

With `Cc1cc(C2CCN(CCCCNC(=O)c3ccc(NC(=O)c4ccc(Cl)cc4)cc3)CC2)c(C)cc1OCc1cccnc1`, the values for the growth inhibition in [1] and in experiment [4] were 90% (active) and 101% (active), respectively. Also, the values for the inhibition in [2] and in [3] were 39% (inactive) and 0% (inactive), respectively. In addition, the result in experiment [5], in experiment [6], in experiment [7] and in experiment [8] was inactive.

`CN1CCC(C(=O)Nc2cccc(-c3ccc(-c4nc5ccc(C(F)(F)F)cc5[nH]4)s3)c2)CC1`: the growth inhibition is 95% (active) in experiment [1] and 101% (active) in experiment [4]. Further, the inhibition in [2] is 29% (inactive); in experiment [3], 0% (inactive). Besides, the result in [5], in [6], in [7] and in [8] was inactive.

As for `CCCCCCNc1c2ccccc2nc2ccccc12`, the growth inhibition in experiment [1] was 32% (inactive); in experiment [4] it was 97% (active). Besides, the inhibition in experiment [2] is 24% (inactive); in experiment [3], -3% (inactive). The outcome in experiment [5], in [6], in experiment [7] and in experiment [8] was inactive.

In the case of `CC(C)(C)c1ccc(NC(=O)c2cccc(CN3CCCN(Cc4ccc(F)cc4)CC3)c2)cc1`, the growth inhibition was 2% (inactive) in [1] and 88% (active) in experiment [4]. In addition, the figures for the inhibition in experiment [2] and in experiment [3] were 35% (inactive) and 0% (inactive), respectively. For the same compound, the result in experiment [5], in experiment [6], in experiment [7] and in [8] was inactive.

As to `Cc1cc(N(C)C)nc(Nc2ccc(NC(=O)c3ccccc3F)cc2)n1`, the growth inhibition was 26% (inactive) in experiment [1] and 89% (active) in [4]. The inhibition in experiment [2] was 0% (inactive); in experiment [3], 4% (inactive). The result in [5], in experiment [6], in [7] and in experiment [8] was inactive.

`O=C(Nc1cc(C(F)(F)F)cc(C(F)(F)F)c1)c1cc(Cl)ccc1O`: the growth inhibition was 98% (active) in experiment [1] and 90% (active) in experiment [4]. The inhibition in experiment [2] is 84% (active); in experiment [3] it was 2% (inactive). Besides, the parasite load remaining in experiment [10] is 0.02% (inactive). Moreover, in experiment [10], the viability – broadly, a per cent measure of how many cells are alive, often set against a control – was 51.5%. Besides, the result in experiment [5], in experiment [6], in [7] and in [8] was inactive. The remaining activity (in general, the signal under treatment as a percentage of the control signal) in experiment [11] is 120% (inactive). For the same compound, the AC50 (in general, the concentration giving half of the maximal activity seen) is 1320 nM (active) in [12]; 590 nM (active) in [13]; 1870 nM (active) in experiment [14]; 1480 nM (active) in experiment [15]; 1860 nM (active) in experiment [16]; 1320 nM (active) in [17]. Besides, the AC50 in experiment [18] was 209 nM (active); in experiment [19], 1480 nM (active). For the same compound, the concentration for half-maximal inhibition (IC50) (as a rule, the concentration needed to halve the response being measured) in [20] was 2630 nM (active). Besides, the fold change in experiment [21] (stronger effect = lower value, cell number ratio, induced over uninduced) was 0.989 (inactive) and 1.06 (inactive); in experiment [21] (measured here: relative caspase fold change +Dox/-Dox), 0.581 and 1.23. Moreover, the cell count in experiment [21] (measured here: total cells with miR-34 induction, stronger effect = lower value) was 1480 and 1100; in experiment [21] (measured here: total cells without miR-34 induction), 1500 and 1040. The z-score in experiment [22] (MELAS cybrid survival, CellTiter-Glo 48 h, stronger effect = higher value) is 0.314 (inactive); in experiment [22] (Rieske KO mouse fibroblast survival, CellTiter-Glo 72 h) it was -0.453; in experiment [23] it was -0.7 (inactive).
